The subject of assay [1] is Human papillomavirus type 1a protein E7 (residues 44-93). Kind of assay: small molecules binding HPV E7 44-93 – biochemical, small-molecule microarray, residues 44-93, 635 nm fluorescence, primary screen (AID 1108).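 Also: E7 fragment applied at 1 µg/mL in TBST for 1 h at 4 C; score combines spot fluorescence with its signal to noise ratio.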 The conditions noted are these: fluorescence 635 nm, higher = more signal.
A short description of assay [2]: hepatitis C replication reporter changes, two-sided – Huh7 cells, luciferase reporter, HCV replication inhibitor project, primary screen (AID 1109).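 Also: huh7 hepatoma cells harbouring a luciferase neomycin HCV replicon reporter; luciferase luminescence as measure of HCV replicon replication; test concentration not given here.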 The conditions noted are these: Huh7 HCV replicon luciferase reporter, 48 h; higher = more signal.
The target in assay [3] is Left-right determination factor 2 (Homo sapiens) (UniProt O00292). Kind of assay: small molecules binding LEFTY2 protein – biochemical, small-molecule microarray, 635 nm fluorescence scan, primary screen (AID 1110). The settings on record: higher = more signal.
Left-right determination factor 2 (Homo sapiens), sequence (O00292 whole entry, looked up): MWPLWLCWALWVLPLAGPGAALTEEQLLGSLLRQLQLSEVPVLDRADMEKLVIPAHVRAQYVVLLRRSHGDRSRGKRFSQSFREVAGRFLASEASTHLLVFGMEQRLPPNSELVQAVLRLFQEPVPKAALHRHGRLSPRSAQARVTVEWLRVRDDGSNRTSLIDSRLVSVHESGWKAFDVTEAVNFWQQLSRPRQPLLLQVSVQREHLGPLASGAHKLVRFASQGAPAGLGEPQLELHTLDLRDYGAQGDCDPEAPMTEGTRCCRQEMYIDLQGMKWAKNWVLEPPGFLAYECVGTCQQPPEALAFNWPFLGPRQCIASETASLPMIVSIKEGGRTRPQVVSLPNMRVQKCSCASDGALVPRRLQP
For assay [4], the target named is Calmodulin-1 (Homo sapiens) (UniProt P0DP23). Nature of the assay: small molecules binding calmodulin-1 with EGTA – biochemical, small-molecule microarray, Cy5-labelled CALM1, profiling panel (AID 1111).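 Also: labelled calmodulin applied in Tris saline Tween buffer holding calcium plus EGTA and DTT.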 The conditions noted are these: Cy5-CALM1 binding fluorescence, higher = more signal.
Assay [5] shares this target. Kind of assay: small molecules binding Ca-loaded calmodulin-1 – biochemical, small-molecule microarray, Cy5-labelled CALM1, plus calcium, artefact control for SMM control-protein annotation, profiling panel (AID 1112).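 Also: score merges spot fluorescence with signal to noise from triplicate slides.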 The conditions noted are these: Cy5-CALM1 binding fluorescence, higher = more signal.
Assay [6] in a line: probe aWnt5a binding to arrayed compounds – biochemical, biotinylated probe, 635/667 nm fluorescence, primary screen (AID 1113).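 Also: score merges 667 nm fluorescence intensity with signal-to-noise per printed feature.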 The conditions noted are these: small-molecule microarray, higher = more signal.
Assay [7] is described as follows: probe aShh binding to arrayed compounds – biochemical, biotinylated probe, 635/667 nm fluorescence, primary screen (AID 1114).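 Also: probe is biotin-labelled aShh protein from a stem cell growth factor screen; measures binding of labelled protein to compounds printed on the slide; score merges feature fluorescence at 667 nm with signal-to-noise.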 The settings on record: small-molecule microarray, higher = more signal.
The nature of assay [8]: probe aNog binding to arrayed compounds – biochemical, biotinylated probe, 635/667 nm fluorescence, primary screen (AID 1115).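 Also: probe is biotinylated aNog protein used at 0.15 µg/mL for 1 h at 4 C; z-score combines 667 nm fluorescence of each spot with its signal to noise.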 The conditions noted are these: small-molecule microarray, higher = more signal.
The target in assay [9] is Torsin-1A-interacting protein 1 (Homo sapiens) (UniProt Q5JTV8). Kind of assay: compound microarray binding of lysate hLAP1 – cell lysate, small-molecule microarray, COS7 lysate, 635/667 nm fluorescence, primary screen (AID 1116). The settings on record: 635 nm fluorescence, higher = more signal.
Torsin-1A-interacting protein 1 (Homo sapiens), sequence (Q5JTV8 whole entry, looked up): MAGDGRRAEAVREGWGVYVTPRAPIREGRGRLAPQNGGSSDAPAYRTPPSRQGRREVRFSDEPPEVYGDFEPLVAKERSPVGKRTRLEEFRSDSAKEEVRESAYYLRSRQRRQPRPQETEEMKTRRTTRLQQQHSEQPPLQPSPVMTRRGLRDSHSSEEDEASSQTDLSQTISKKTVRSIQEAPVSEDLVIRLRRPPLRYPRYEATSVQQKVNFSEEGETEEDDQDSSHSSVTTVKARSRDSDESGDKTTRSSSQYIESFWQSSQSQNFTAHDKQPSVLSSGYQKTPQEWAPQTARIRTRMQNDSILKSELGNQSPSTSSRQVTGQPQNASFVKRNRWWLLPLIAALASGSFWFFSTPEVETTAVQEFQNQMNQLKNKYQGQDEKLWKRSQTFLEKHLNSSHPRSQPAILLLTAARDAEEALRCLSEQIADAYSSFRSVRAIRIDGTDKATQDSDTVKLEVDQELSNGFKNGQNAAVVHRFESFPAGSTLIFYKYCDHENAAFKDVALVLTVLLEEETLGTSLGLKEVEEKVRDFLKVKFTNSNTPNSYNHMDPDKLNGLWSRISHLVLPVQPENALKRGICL
Assay [10] concerns the target Alpha-bungarotoxin (Bungarus multicinctus) (UniProt P60615). Nature of the assay: compounds binding labelled alpha-BTX control protein – biochemical, small-molecule microarray, Alexa647 label, 635/667 nm fluorescence, artefact control for SMM control protein annotation, profiling panel (AID 1117). The conditions noted are these: alpha-BTX-A647 binding fluorescence, higher = more signal.

A further assay addresses Albumin (Bos taurus) (UniProt P02769). Kind of assay: compounds binding labelled BSA control protein – biochemical, small-molecule microarray, Alexa647 label, 635/667 nm fluorescence, artefact control for SMM control protein annotation, profiling panel (AID 1118).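 Also: score merges 667 nm emission intensity and signal-to-noise per printed compound spot.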 The conditions noted are these: BSA-A647 binding, fluorescence 635 nm, higher = more signal.
Assay [11] is described as follows: probe aXIP binding to arrayed compounds – biochemical, NeuroSMM set, 635/667 nm fluorescence, primary screen (AID 1119).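 Also: probe is the protein aXip251-270 applied at 1 µg/mL to compound-printed slides; binding of probe to printed compounds measured as 667 nm fluorescence plus signal to noise.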 The conditions noted are these: small-molecule microarray, higher = more signal, called active from +8 up or from −8 down.
Assay [12] in a line: probe aNOTCH3 binding on compound microarray – biochemical, small-molecule microarray, 635/667 nm fluorescence, primary screen (AID 1120).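 Also: probe is a biotin-tagged antibody raised against NOTCH3 rather than NOTCH3 protein; score merges spot fluorescence near 667 nm with spot signal to noise.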 The settings on record: higher = more signal.
Assay [13] is described as follows: probe aNOTCH2 binding on compound microarray – biochemical, small-molecule microarray, 635/667 nm fluorescence, primary screen (AID 1121).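 Also: score merges feature fluorescence read at 667 nm with its signal to noise.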 The settings on record: higher = more signal.
The target of assay [14] is Carbonic anhydrase 2 (Homo sapiens) (UniProt P00918). Nature of the assay: compounds binding carbonic anhydrase 2 – biochemical, small-molecule microarray, Alexa647-labelled CAII, profiling panel (AID 1122). The settings on record: CAII-A647 binding fluorescence, higher = more signal.
A short description of assay [15]: COS7 lysate on small-molecule microarray, probe aHis, 635 nm (AID 1123).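 Also: z-score combines 667nm fluorescence intensity with signal-to-noise per printed compound spot.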 The conditions noted are these: COS7 cell lysate, fluorescence, higher = more signal.
Assay [16] is described as follows: probe aLAP1 signal on lysate-treated microarray – cell lysate, small-molecule microarray, COS7 lysate, primary screen (AID 1124).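 Also: lysate comes from COS7 cells expressing LAP1 and is applied at 0.3 µg/mL; score merges spot fluorescence near 667 nm with signal-to-noise over triplicate slides.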 The conditions noted are these: probe aLAP1, fluorescence, higher = more signal.
A further assay deals with Sam68 (KHDRBS1). Nature of the assay: compounds binding KHDRBS1 protein – biochemical, small-molecule microarray, 635 nm fluorescence, primary screen (AID 1125).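 Also: score merges 667 nm channel intensity with signal to noise over triplicate slides.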 The conditions noted are these: higher = more signal.
Assay [17] has as its system Chordin-like protein 2 (CHRDL2). Nature of the assay: compounds binding chordin-like 2 – biochemical, small-molecule microarray, 635 nm fluorescence, primary screen (AID 1126).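 Also: printed compound slides probed with Chrdl2 protein at 4 µg/mL for 1 h at 4 C; score merges 667 nm emission intensity with signal to noise over three replicate slides.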 The conditions noted are these: fluorescence 635 nm, higher = more signal.
Assay [18] deals with Concanavalin-A (Canavalia ensiformis) (UniProt P02866). Nature of the assay: compounds binding concanavalin A lectin – biochemical, small-molecule microarray, Alexa647 label, 635 nm, artefact control for SMM control protein annotation, primary screen (AID 1127).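 Also: z combines 667 nm emission intensity with signal-to-noise across three replicate slides.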 The conditions noted are these: ConA-A647 binding fluorescence, higher = more signal.
Concanavalin-A (Canavalia ensiformis), sequence (P02866 whole entry, looked up): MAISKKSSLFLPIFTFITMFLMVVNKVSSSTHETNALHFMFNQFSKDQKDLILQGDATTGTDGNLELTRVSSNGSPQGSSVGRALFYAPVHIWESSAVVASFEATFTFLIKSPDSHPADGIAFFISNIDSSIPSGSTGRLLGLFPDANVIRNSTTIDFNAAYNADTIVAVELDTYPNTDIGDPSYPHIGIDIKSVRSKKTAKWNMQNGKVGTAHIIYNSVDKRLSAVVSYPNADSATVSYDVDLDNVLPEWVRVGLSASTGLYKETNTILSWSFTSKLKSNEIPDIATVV

This passage reports composite z-score, z-score and composite Z-score results from PubChem BioAssay.

SMILES strings stand for the structures. Active and inactive are the calls of the source.

Alpha-bungarotoxin (Bungarus multicinctus), sequence (P60615 whole entry, looked up): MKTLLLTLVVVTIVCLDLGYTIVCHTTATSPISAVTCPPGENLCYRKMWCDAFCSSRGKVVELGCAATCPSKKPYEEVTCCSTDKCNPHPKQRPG
Albumin (Bos taurus), sequence (P02769 whole entry, looked up): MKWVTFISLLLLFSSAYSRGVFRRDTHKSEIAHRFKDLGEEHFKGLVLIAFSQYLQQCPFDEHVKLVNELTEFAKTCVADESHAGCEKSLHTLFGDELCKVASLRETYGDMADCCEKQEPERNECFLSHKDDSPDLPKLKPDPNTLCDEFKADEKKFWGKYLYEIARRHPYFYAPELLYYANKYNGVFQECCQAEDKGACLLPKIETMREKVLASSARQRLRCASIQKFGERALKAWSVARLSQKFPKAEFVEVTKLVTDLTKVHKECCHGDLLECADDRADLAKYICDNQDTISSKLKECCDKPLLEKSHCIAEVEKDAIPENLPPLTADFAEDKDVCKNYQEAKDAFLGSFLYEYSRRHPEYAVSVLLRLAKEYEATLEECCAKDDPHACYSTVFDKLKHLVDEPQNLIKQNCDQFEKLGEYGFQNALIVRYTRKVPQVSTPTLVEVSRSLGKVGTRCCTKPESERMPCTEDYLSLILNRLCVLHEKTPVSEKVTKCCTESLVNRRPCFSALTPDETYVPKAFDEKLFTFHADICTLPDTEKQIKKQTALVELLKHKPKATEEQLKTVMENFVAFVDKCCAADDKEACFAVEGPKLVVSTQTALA

With `COCC(=C=CC[C@H](O)c1ccc(OCCO)cc1)C[C@H](O)c1cc(Cl)cc(Cl)c1O`, the composite z-score in assay [1] is 1.35; in assay [3] it was 0.628; in assay [4], -0.281; in assay [5], -0.814; in assay [6], -0.0108; in assay [7], 0.678. Also, the composite z-score in assay [8] is 0.277; in [9], 0.163; in assay [10], 0.155; with Albumin (Bos taurus) it was -0.679; in [12] it was 0.114; in assay [13], -0.122. The composite z-score was 0.718 in assay [14]; -1.65 in assay [15]; 0.359 in assay [16]; 1.17 with Sam68 (KHDRBS1); 0.923 in [17]; 0.661 in assay [18]. The compound further came in with a z-score in [2] of -3.96. Further, the composite Z-score in assay [11] was -0.566 (inactive).

Regarding `CCOC(=O)[C@H]1C/C=C/C[C@H](C(=O)OCC)C(=O)O[C@H]2[C@@H](OC)O[C@H](CO)[C@@H](OC(=O)Nc3ccc4c(c3)OCO4)[C@@H]2OC1=O`, the composite z-score in assay [1] is 0.433; in [3] it was -0.261; in [4], 0.346; in [5], 0.152; in [6], 0.0608; in [7] it was 0.28. Moreover, the composite z-score is 0.122 in assay [8]; 0.591 in [9]; 0.167 in assay [10]; 0.783 with Albumin (Bos taurus); 0.0927 in [12]; -0.0425 in assay [13]. For the same compound, the composite z-score in assay [14] is 0.484; in [15], 1.74; in assay [16], 0.143; with Sam68 (KHDRBS1), 0.521; in [17], -0.384; in assay [18], 0.468. This compound also had a z-score in [2] of -3.52. In addition, the composite Z-score in [11] is 0.622 (inactive).

On to `COc1ccc(C(=O)Nc2cccc(CN3C(=O)[C@@]4(O[C@@H](CCn5cc(CCO)nn5)[C@H]([Si](C)(C)c5ccc(OC)cc5)[C@H]4C)c4ccccc43)c2)cc1`, for which the composite z-score was 1.37 in assay [1]; 0.714 in assay [3]; 0.468 in [4]; 0.308 in [5]; -0.0403 in assay [6]; 0.13 in assay [7]. The composite z-score in [8] is 0.153; in [9], 0.602; in assay [10], 1.6; with Albumin (Bos taurus), -0.194; in assay [12], 0.149; in [13], -0.084. The composite z-score is 0.411 in assay [14]; 0.733 in [15]; -0.046 in assay [16]; 1.3 with Sam68 (KHDRBS1); 1.05 in [17]; 1.08 in assay [18]. In assay [2], this compound displayed a z-score of -5.15. The composite Z-score in [11] was 1.4 (inactive).

Regarding `CC(C)C[C@@H]1NC(=O)[C@H]2C[C@@H](C(=O)NCCCCCCNC(=O)CS)[C@@H](c3cccc(OCCO)c3)N2C1=O`, the composite z-score is 1.41 in assay [1]; 1.45 in [3]; 0.83 in [4]; -0.587 in assay [5]; -0.001 in assay [6]; -0.282 in [7]. For the same compound, the composite z-score in assay [8] is -0.152; in [9], 1.95; in assay [10] it was 1.17; in the assay with Albumin (Bos taurus), -0.641; in assay [12], 0.0493; in [13], -0.132. Besides, the composite z-score came out at 0.338 in assay [14]; 1.68 in assay [15]; 0.995 in assay [16]; 1.22 in the assay on Sam68 (KHDRBS1); 1.41 in assay [17]; 1.17 in assay [18]. Also, in assay [2], the z-score was -0.117. Besides, in assay [11], the composite Z-score is 0.156 (inactive).

Consider `CCOC(=O)C[C@H]1[C@H](OC(=O)c2ccc(-c3ccccc3)cc2)[C@@H](NC(=O)c2ccc(-c3ccccc3)cc2)c2cc(OCCCO)ccc2N1C(=O)Cc1ccc(OC)cc1`, for which the composite z-score in [1] was 0.629; in [3], -0.186; in assay [4] it was 0.382; in assay [5], -0.971; in assay [6], -0.0765; in [7] it was -0.366. The composite z-score was -0.456 in assay [8]; 0.575 in assay [9]; 0.0738 in assay [10]; 0.225 with Albumin (Bos taurus); -0.0146 in assay [12]; -0.125 in [13]. Further, the composite z-score in [14] was -0.0968; in [15] it was 0.589; in assay [16], -0.002; with Sam68 (KHDRBS1) it was -0.316; in assay [17] it was -0.15; in assay [18] it was 0.363. For the same compound, the z-score in [2] was -1.27. The composite Z-score in [11] was -0.576 (inactive).

For `COCCOC(=O)N1C(=O)[C@@]2(c3cc(C#CCC(C(=O)OC)C(=O)OC)ccc31)[C@H](c1ccc(O)cc1)N1[C@H](c3ccccc3)[C@H](c3ccccc3)OC(=O)[C@H]1[C@@H]2C(N)=O`, the composite z-score in assay [1] is 0.698; in [3], 0.715; in [4], 0.537; in [5] it was -0.259; in assay [6] it was 0.0297; in [7], 0.0469. In addition, the composite z-score was 1.29 in assay [8]; 1.03 in [9]; 0.944 in [10]; 0.47 with Albumin (Bos taurus); -0.0647 in assay [12]; 0.0232 in assay [13]. For the same compound, the composite z-score in [14] came to 0.438; in assay [15] it was 1.2; in assay [16], 0.647; in the assay with Sam68 (KHDRBS1), 1.31; in [17], 0.778; in assay [18], 0.859. The z-score in assay [2] is -0.633. Moreover, the composite Z-score in assay [11] is 1.07 (inactive).
